# AHR act: activators of human aryl hydrocarbon receptor; AHR-responsive luciferase reporter cells, luminescence; activation, % at 5 µM; 2.5% of 320,000 active; in the data active = activation above about 47%;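 note: 0% = vehicle wells and 100% = reference agonist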
# ADAM17 inh: inhibits human ADAM17; P78536; recombinant ADAM17, EDANS/DABCYL FRET peptide cleavage; inhibition, % at 6.95 µM; 0.83% of 370,000 active; AID 720648;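 active = inhibition above the mean of compounds lying between control limits plus 3 SD, set per campaign, cut at about 8.5% in these data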;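 note: 0% = DMSO-only wells as the low control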
# rCAG binder: r(CAG) repeat RNA binding; TO-PRO-1 dye displacement fluorescence; 1.3% of 370,000 active; inhibition, % at 3 µM;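 active = inhibition above the plate cutoff, the mean of all test compounds on that plate plus 3 SD, cut at about 35% in these data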;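 note: 0% = DMSO alone and 100% = 100 µM mitoxantrone as full dye displacement; higher means more dye released from RNA so lower well fluorescence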
# proKLK7 act: proKLK7 (human) activation, primary screen | P49862 | purified proKLK7, EDANS-DABCYL substrate fluorescence; 100% is mature enzyme control, 0% vehicle | AID 652039 | activation, % at 7 µM | 0.9% of 370,000 active;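 active = activation above the mean of all tested compounds plus 3 SD, computed per campaign excluding outliers beyond control limits, cut at about 13% in these data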
# Target sequence (P49862 whole entry, looked up): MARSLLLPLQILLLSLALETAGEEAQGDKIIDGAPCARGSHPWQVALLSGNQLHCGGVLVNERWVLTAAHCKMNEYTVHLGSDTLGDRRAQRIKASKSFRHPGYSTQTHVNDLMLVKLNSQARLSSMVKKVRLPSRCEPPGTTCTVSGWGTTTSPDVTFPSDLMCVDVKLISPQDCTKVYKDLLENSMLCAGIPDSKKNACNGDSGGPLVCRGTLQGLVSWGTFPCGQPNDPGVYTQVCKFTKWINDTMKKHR
# GRIN3A LBD mod: modulators (binders) of human NR3A ligand-binding domain | Tm shift relative to glycine control, % at 25 µM | 2.5% of 340,000 active | NR3A LBD differential scanning fluorimetry, Tm shift; 0% = protein alone, 100% = glycine-bound protein | AID 1259313;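 active = melting temperature shift of at least 10% of the positive control shift, at one fixed dose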
# ADAM10 inh: inhibitors of human ADAM10; O14672; recombinant ADAM10, EDANS/DABCYL FRET peptide cleavage, 3 h; inhibition, % at 7 µM; 0.62% of 370,000 active;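 active = inhibition above a per-campaign cutoff equal to the mean of compounds falling between control-based bounds plus 3 SD, cut at about 20% in these data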;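 note: 0% = DMSO wells while the 100% control is not disclosed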
# proKLK7 act conf: proKLK7 activation, confirmation. shares compounds with proKLK7 act. purified proKLK7, EDANS-DABCYL substrate fluorescence; scaled: vehicle 0, mature enzyme 100. activation, % at 7 µM. 68% of 3,200 active;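 active = activation, as change over the incubation, above the mean of all tested compounds plus 3 SD, cut at about 13% in these data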
# EDANS interfere: fluorescence interference counter-screen for KLK7 activators | shares compounds with proKLK7 act | EDANS-DABCYL substrate fluorescence interference, no enzyme, 4 h; solvent 0%, active enzyme control 100% | activation, % at 7 µM | 80% of 3,200 active | AID 686952;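 active = activation above the all-compound mean plus 3 SD, ignoring values outside control-based bounds, cut at about 4.8% in these data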;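 note: value is the 4 h activation minus the activation read at time zero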
# EDANS interf: EDANS fluorescence interference in dose response, no enzyme; shares compounds with proKLK7 act; EDANS-DABCYL peptide fluorescence interference; EC50, µM; 20% of 250 active; AID 720493;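 active = compounds that raise the fluorescence signal in this interference counterscreen, with EC50 at or below 10 µM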;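 note: intact quenched peptide substrate alone read at 355 nm excitation and 520 nm emission; signal is fluorescence gain from T0 to T4 after four hours at room temperature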
# * hit, by the source's call; i = inactive; . = not tested or not shown. Hits are enriched below; roughly 7% of the tested compounds scored in any of these assays.
SMILES,AHR act,ADAM17 inh,rCAG binder,proKLK7 act,GRIN3A LBD mod,ADAM10 inh,proKLK7 act conf,EDANS interfere,others
COc1ccc2noc3c2c1C(=O)c1ccccc1-3,18,-2,i,25*,-364,-2,-39,-31,
CC1(CCc2ccccc2)NC(=O)NC1=O (stereo not given),.,2,1,1,-2,2,.,.,
Cc1oc2c(CN3CCCC3)c(O)ccc2c(=O)c1-c1ccc(Cl)cc1,-1,-410,0,27*,-1,i,40*,50*,
O=[N+]([O-])c1cc2c(cc1/C=N/Nc1nc(N3CCCC3)nc(N3CCCC3)n1)OCO2,13,1,-2,0,-2,5,.,.,
F[B-](F)(F)c1cc2ccccc2s1,.,-3,3,0,-3,-4,.,.,
COc1ccccc1CNC(=O)c1ccc(Br)o1,3,-5,0,0,3,1,.,.,
Cc1ccc(S(=O)(=O)N(C)CC(=O)OCC(=O)NC(=O)NC(C)C)cc1,-1,-1,-7,0,0,1,.,.,
COc1ccc(N(CC(=O)Nc2ccc(C)cn2)S(=O)(=O)c2c(C)noc2C)cc1,2,1,-5,16*,2,6,1,0,
CCOC(=O)c1nn(-c2ccccc2)c(C#N)c1N,2,i,-2,25*,-1,i,18*,25*,
Cc1cccn2c(=O)c3cc(C(=O)NCc4cccnc4)c(=N)n(CC4CCCO4)c3nc12 (stereo not given),24,i,3,111*,0,i,10,33*,
O=c1oc2cc(O)ccc2cc1-c1nc2ccccc2o1,.,i,-30,108*,.,i,61*,73*,
COC(=O)C1=C(O)/C(=C\c2ccc(CNC(=O)C(=O)Nc3ccc(C)cc3)o2)N=C1C,7,-6,20,1,-2,-5,.,.,
C/C(C=NNC(=O)CSc1nnc(-c2ccccc2)n1-c1ccc(C)cc1)=C\c1ccco1,.,4,10,0,.,7,.,.,
COC(=O)c1cccc(OC[C@@H](O)CN2CCC(C(O)(c3ccccc3)c3ccccc3)CC2)c1,.,7,0,0,.,2,.,.,
CNc1cncc(-c2ccc(O)cc2)n1,.,i,3,41*,.,i,19*,19*,
COc1ccccc1S(=O)(=O)Nc1cccc(-c2nnc3n2CCCCC3)c1,-2,-2,-2,0,-2,-3,.,.,
COc1ccc(C(C(=O)N(C)C2CCCC2)N(Cc2ccc(F)cc2)C(=O)c2cc(C)[nH]n2)cc1OC (stereo not given),.,3,-2,1,.,3,.,.,
CNc1cncc(-c2ccoc2)n1,.,i,1,20*,.,i,28*,30*,
O=C(c1cccc(F)c1)N1CCN(C(=O)c2cc3nc(-c4ccco4)cc(C(F)(F)F)n3n2)CC1,1,-22,6,-6,-2,-57,.,.,
CC[C@H](C)NC(=O)c1ccc(Cn2c(=S)[nH]c3c([nH]c4ccc(OC)cc43)c2=O)cc1,10,-10,13,-1,7,-31,.,.,
Cc1cc(C)c2cc(C(=O)Nc3ccc4c(c3)OCO4)[nH]c2c1,10,-6,3,2,-12,-13,.,.,
COC(=O)c1ccc2c(C)c(C3(O)CCCCC3)[nH]c2c1,10,i,-4,38*,-1,i,-80,-82,
C=CCn1c(SCC(=O)O)nnc1-c1ccco1,.,-2,0,0,.,-1,.,.,

# Compound activity: PubChem, several laboratories
